In the library only some 32% were active in any assay of this set; here they are far more common.
PostGolgi yeast: phenotypic screen on post-Golgi transport, primary screen; post-Golgi transport phenotypic cell assay; inhibition, % at 10 µM; actives 0.9% (n = 98,000);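 also: yeast cells grown in 1536-well plates; yeast grown about 18 h at 30C before absorbance read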
CYP2C19 activ: human CYP2C19 activators, primary screen, biochemical, luminescence; recombinant CYP2C19, luciferin-H EGE luminescence; hits give high values; 0 = fully inhibited enzyme, 1 = untreated enzyme; activation factor at 5 µM; 96,000 tested, under 10 active;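 active = activation factor of at least 2 at 5 µM in the primary screen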
Target sequence (P33261 whole entry, looked up): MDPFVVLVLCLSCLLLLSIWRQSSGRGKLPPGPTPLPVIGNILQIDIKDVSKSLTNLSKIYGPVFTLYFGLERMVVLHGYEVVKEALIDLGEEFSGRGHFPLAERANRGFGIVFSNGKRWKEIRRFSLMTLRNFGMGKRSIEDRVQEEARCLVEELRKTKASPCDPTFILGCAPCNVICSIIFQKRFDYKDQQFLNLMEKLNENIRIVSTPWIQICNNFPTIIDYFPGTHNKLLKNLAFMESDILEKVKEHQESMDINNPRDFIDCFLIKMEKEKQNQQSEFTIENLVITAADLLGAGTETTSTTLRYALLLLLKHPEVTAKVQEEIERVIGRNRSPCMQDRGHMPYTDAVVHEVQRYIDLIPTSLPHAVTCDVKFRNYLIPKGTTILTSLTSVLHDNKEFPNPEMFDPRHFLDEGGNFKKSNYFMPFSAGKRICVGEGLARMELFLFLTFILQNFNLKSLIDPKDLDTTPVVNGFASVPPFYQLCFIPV
PostGolgi ctrl: growth inhibition of yeast control strain, primary screen, counter-screen for post-Golgi transport modulator project; actives 5% (n = 98,000); inhibition, % at 10 µM; efflux-deficient yeast background strain, growth absorbance A615, 16 h
CYP2C9 inhib: blockers of cytochrome P450 2C9 activity – biochemical, luminescence, ADME assay, primary screen; P11712; CYP2C9 Supersomes, luciferin-H conversion; inhibition, % at 5 µM; actives 20% (n = 96,000); AID 777, 2007;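 active = blocking of liver enzyme CYP2C9 beyond about 50% at 5 µM, limit read from the data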
CYP2C9 activ: human CYP2C9 activators, primary screen, biochemical, luminescence. Cytochrome P450 2C9 (Homo sapiens), P11712. recombinant CYP2C9, luciferin-H conversion; hits give high values; factor 1 = untreated enzyme, 0 = blocked. activation factor at 5 µM. actives 1.4% (n = 96,000). AID 1024, 2008;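 active = activation factor of 2 or more for CYP2C9 at a 5 µM dose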
CYP2C19 inhib: blockers of cytochrome P450 2C19 activity – biochemical, luminescence, ADME assay, primary screen | P33261 | CYP2C19 Supersomes, luciferin-H EGE luminescence, 30 min | inhibition, % at 5 µM | actives 21% (n = 96,000) | AID 778, 2007;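 active = CYP2C19 inhibition above a set limit at 5 µM in the primary screen, cut at about 50% in these data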
Hits are given with their value; - = inactive; . = no result shown. Rule as the data show it, unless noted: active = inhibition above about 30%; inactive = the rest.

SMILES	PostGolgi yeast	CYP2C19 activ	PostGolgi ctrl	CYP2C9 inhib	CYP2C9 activ	CYP2C19 inhib
N#Cc1nc(COc2ccc(F)cc2)oc1NCCCn1ccnc1	-	-	-	87.5	-	96.5
Cc1ccccc1CSc1ncc(C#N)c(N)n1	-	-	-	-	-	-
Fc1ccc(-c2cnc[nH]2)cc1	-	-	-	75.8	-	54.7
CCOC(=O)N(Cc1ccccc1)C(C(=O)O)C(C(=O)O)N(Cc1ccccc1)C(=O)OCC (centres undefined)	-	-	-	-	-	-
CCCOc1ccccc1C(=O)NC(CO)C(=O)O (centres undefined)	-	-	-	-	-	-
CC(CCc1ccccc1)NC(=O)c1cccnc1 (centres undefined)	-	-	-	-	-	-
CC(=O)Nc1cccc(NC(=O)c2sc3ncn(CC(=O)N4CCCCC4)c(=O)c3c2C)c1	-	-	-	79.5	-	79.0
Cc1nc2c(Br)cc(Br)cc2cc1O	-	-	37.1	62.2	-	-
O=S(Cc1ccc(Br)cc1)Cc1nnc(SCc2c(Cl)cccc2Cl)n1-c1ccccc1 (centres undefined)	-	-	-	80	-	88
Cn1c(Sc2nc3ccccc3n2C)nc2ccccc21	-	-	-	53	-	95
CCOC(=O)CNc1nnc(SCC(=O)OCC)[nH]c1=O	-	-	-	-	-	-
CCOc1ccc(NC(=O)[C@@H](NC(=O)c2ccccc2Br)C(C)C)cc1	-	-	-	-	-	-
O=S(=O)(C/C(=C/CO)S(=O)(=O)c1ccccc1)c1ccccc1	-	-	-	-	-	-
Cc1ccc(Sc2nc(-c3ccccc3)ccc2C#N)cc1	-	-	-	-	-	-
c1ccc2c(c1)sc1nnnn12	-	-	-	-	-	-
O=C(c1ccc(N2CN(C(=O)c3ccco3)c3nc4ccccc4nc32)cc1)N1CCOCC1	-	-	-	-	-	-
CCOC(=O)CSc1nc2cc(C(=O)NCC3CCCO3)ccc2c(=O)n1Cc1ccco1 (centres undefined)	-	-	-	72	-	-
CSc1nc2ccc(S(=O)(=O)N(C)C)cc2s1	-	-	-	-	-	86
O=C(OC(C(=O)O)C(OC(=O)c1ccccc1)C(=O)NCc1ccccc1)c1ccccc1 (centres undefined)	-	-	-	-	-	-
O=C(NCCCn1ccnc1)Nc1cccc(Cl)c1	-	-	36	100	-	96
Cc1cc(C(=O)CSc2nnc(-c3cccnc3)n2-c2ccccc2F)c(C)n1CC1CCCO1 (centres undefined)	-	-	-	65	-	78
CCCCC(=O)OCC(=O)Nc1ccc(OC(F)F)cc1	-	-	-	-	-	-
Cn1c(CS(=O)Cc2c(Cl)cccc2Cl)nnc1SCc1c(Cl)cccc1Cl (centres undefined)	-	-	-	-	-	55
Cc1ccc(N2C(=O)C(Cl)=C(NCCO)C2=O)c(C)c1	-	-	-	-	-	-
CCN(CC)C(=O)Cn1c(=O)n(-c2ccccc2)c(=O)n1CC(=O)N(CC)CC	-	-	-	-	-	-
SMILES	PostGolgi yeast	CYP2C19 activ	PostGolgi ctrl	CYP2C9 inhib	CYP2C9 activ	CYP2C19 inhib
O=C(Nc1ccccc1C(=O)N1CCN(c2ccccc2)CC1)c1ccco1	-	-	-	56.9	-	62.1
CCOC(=O)c1c(C)[nH]c(C)c1C(=O)COC(=O)[C@@H](NC(=O)c1ccccc1OCC)C(C)C	-	-	-	98	-	100
COc1ccc(C(=O)OCC(=O)Nc2cc(C)on2)cc1S(=O)(=O)N1CCOCC1	-	-	-	-	-	-
O=C(c1ccc2c(=O)n(C3CCCC3)c(=S)[nH]c2c1)N1CCc2ccccc21	67	-	99	-	-	-
CCCSc1nnc2nc(C)cc(C)n12	-	-	-	-	-	-
CCSc1nnc(NC(NC(=O)c2ccco2)(C(F)(F)F)C(F)(F)F)s1	-	-	-	90	-	-
COc1ccccc1C(=O)N1CCNC(=O)C1CC(=O)Nc1cccc(C)c1 (centres undefined)	-	-	-	-	-	-
CN(c1cccc(Cl)c1)S(=O)(=O)c1cccc(C(=O)NC2=NCCS2)c1	-	-	-	81.8	-	73.8
CCOC(=O)C1CCCN(C(=O)c2cc(Nc3ccc(OC)c(OC)c3)nc3ccccc23)C1 (centres undefined)	-	-	-	75	-	-
CN1CCN(S(=O)(=O)c2cccc(C(=O)Nc3nc(-c4ccccc4)cs3)c2)CC1	-	-	-	-	-	-
COc1cc2[nH]c3c(N4CCN(c5ccc(Cl)cc5)CC4)ncnc3c2cc1OC	-	-	-	-	-	-
CCC(=O)n1nc(-c2ccccc2)nc1NCc1ccccc1	-	-	-	-	-	-
Cc1cccc(-n2c(Cn3nc(C)c([N+](=O)[O-])c3C)n[nH]c2=S)c1	-	-	-	-	-	-
Cc1ccc(OCCN2C(=O)c3ccccc3C2=O)cc1	-	-	-	-	-	81
Cc1cc(C)c(S(=O)(=O)Nc2ccc3c4c(cccc24)CC3)c(C)c1	-	-	61	-	-	-
Cc1ccc(SCC2(O)CCN(S(=O)(=O)c3ccc(Cl)cc3)CC2)cc1	-	.	-	.	.	.
Cc1nnc(SCC(=O)Nc2ccc3c(c2)OCO3)o1	-	-	-	-	-	-
Cc1ccc(C)c(Cn2nnc3c(=O)[nH]c(C4CCCN(C(=O)C5CCC5)C4)nc32)c1 (centres undefined)	-	-	-	-	-	-
Cc1cc(C(=O)CSc2nnc(Nc3ccccc3)s2)c(C)n1CC1CCCO1 (centres undefined)	-	-	-	-	-	-
CCOC(=O)/C=C1\SCC(=O)N1Cc1nnc(-c2ccccc2Br)o1	-	-	-	72	-	76
CCOc1nc(SCCOc2ccccc2)nc(N(C)C)n1	40.7	-	-	-	-	-
Cn1c(=O)n(CCOc2ccc(Cl)cc2Cl)c2ccccc21	-	-	-	-	-	-
Cc1cc(O)ccc1Nc1nc2ccccc2nc1Nc1ccc(O)cc1C	-	-	-	96	-	87
C/C(=N\n1nnnc1Nc1ccccc1)c1ccc(N)cc1	-	-	-	-	-	-
CCNC(=S)N1C2CCC1CC(NC(=O)NC1CCCCC1)C2 (centres undefined)	-	-	-	-	-	-
O=C(COC(=O)c1ccc2ccccc2n1)Nc1ncc(C(F)(F)F)cc1Cl	-	-	-	50.7	-	58.3
N#Cc1ccc(OCC(=O)NCCc2ccc(S(N)(=O)=O)cc2)cc1	-	-	-	-	-	-
Cc1cc(Nc2nc3ccccc3nc2Cl)n(-c2ccccc2)n1	-	-	-	-	-	-
CCOc1cccc(NC(=O)C2CC(=O)N(C)C(=Nc3ccccc3)S2)c1 (centres undefined)	-	-	-	73.7	-	-

Screening results: PubChem BioAssay, several laboratories
